# Assays:
# Test in all cases: DAPPL (digital affinity profiling via proximity ligation, sequencing); 10 mM Tris-HCl pH 7.5, 50 mM NaCl, 1 mM DTT, 4% glycerol, room temperature, 30 min; GST-TFs on glutathione beads, 16-mer random dsDNA library, 0.1% formaldehyde crosslink after washing; high values mean tight binding
# Conditions in all cases: protein: recombinant; tags: N-terminal GST; dsDNA, one strand shown
# ELK4 = target: T1, ELK4 (Homo sapiens, UniProt P28324-2 1-405)
# T1 sequence: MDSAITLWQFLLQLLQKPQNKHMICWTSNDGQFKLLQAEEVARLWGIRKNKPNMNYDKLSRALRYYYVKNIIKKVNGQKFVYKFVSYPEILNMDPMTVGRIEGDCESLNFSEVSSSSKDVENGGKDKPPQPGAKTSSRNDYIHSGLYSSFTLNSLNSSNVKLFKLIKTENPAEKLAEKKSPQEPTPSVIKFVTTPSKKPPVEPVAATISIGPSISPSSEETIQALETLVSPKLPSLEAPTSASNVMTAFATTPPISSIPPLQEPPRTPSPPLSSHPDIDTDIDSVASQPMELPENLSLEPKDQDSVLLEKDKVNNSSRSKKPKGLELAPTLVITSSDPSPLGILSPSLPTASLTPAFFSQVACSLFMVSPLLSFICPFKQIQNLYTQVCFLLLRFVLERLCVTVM
# Method in brief: (§1)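 A tag-only sample was pooled with DNA-barcoded human transcription factors that had been expressed in yeast as GST fusions and captured on glutathione beads. The pools were incubated for 30 min at room temperature with 200 nmole of a random double-stranded 16-mer DNA library in Tris/NaCl/DTT/glycerol buffer, then washed, crosslinked with 0.1% formaldehyde, proximity-ligated (BsaI/T4 ligase, 1 h, 37 °C), PCR-amplified and sequenced on an Illumina NextSeq500. Binding signal is each hexamer's read frequency for a factor divided by its frequency for the tag-only sample.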
# ELK1 = target: T2, ELK1 (Homo sapiens, UniProt P19419 1-428)
# T2 sequence: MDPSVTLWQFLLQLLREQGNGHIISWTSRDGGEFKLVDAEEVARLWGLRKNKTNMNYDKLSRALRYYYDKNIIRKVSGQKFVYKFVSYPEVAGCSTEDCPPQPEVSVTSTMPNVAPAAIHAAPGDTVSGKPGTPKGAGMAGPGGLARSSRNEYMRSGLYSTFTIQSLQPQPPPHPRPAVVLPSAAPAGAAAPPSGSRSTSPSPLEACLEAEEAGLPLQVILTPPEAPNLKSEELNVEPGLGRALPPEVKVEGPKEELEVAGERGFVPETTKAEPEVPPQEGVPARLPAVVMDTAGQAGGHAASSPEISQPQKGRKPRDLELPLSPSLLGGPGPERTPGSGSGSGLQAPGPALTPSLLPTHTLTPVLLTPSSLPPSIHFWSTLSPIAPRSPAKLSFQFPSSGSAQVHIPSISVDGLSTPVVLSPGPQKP
# Method in brief: as §1
# GABPA = target: T3, GABPA (Homo sapiens, UniProt Q06546 1-454)
# T3 sequence: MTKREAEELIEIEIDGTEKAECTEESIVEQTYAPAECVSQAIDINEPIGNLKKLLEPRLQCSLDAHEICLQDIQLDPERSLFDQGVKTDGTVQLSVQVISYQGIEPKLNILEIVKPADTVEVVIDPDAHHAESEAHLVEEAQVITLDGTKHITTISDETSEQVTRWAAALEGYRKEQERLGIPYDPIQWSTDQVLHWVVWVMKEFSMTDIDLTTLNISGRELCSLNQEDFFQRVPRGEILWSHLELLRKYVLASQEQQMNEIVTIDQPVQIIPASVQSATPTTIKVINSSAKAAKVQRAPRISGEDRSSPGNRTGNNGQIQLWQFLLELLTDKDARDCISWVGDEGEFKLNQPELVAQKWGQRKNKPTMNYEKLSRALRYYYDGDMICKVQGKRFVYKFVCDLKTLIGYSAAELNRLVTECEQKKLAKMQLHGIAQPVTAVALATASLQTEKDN
# Method in brief: as §1
# ELF1 = ELF1 (Homo sapiens, UniProt P32519 1-619)
# Method in brief: as §1
# ELK3 = target: T4, ELK3 (Homo sapiens, UniProt P41970 1-407)
# T4 sequence: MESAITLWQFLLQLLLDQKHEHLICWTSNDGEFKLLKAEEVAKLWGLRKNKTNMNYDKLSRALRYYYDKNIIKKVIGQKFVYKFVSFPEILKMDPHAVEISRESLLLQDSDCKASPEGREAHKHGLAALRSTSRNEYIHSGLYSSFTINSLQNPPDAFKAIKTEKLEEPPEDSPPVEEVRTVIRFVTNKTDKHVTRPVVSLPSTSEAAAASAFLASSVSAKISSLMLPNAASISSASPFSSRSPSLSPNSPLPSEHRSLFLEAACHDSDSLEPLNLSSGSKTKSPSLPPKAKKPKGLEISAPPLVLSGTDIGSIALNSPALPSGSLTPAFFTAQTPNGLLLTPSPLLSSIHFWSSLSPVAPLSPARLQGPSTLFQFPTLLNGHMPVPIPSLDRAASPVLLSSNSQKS
# Method in brief: as §1
# ETV2 = target: T5, ETV2 (Homo sapiens, UniProt O00321 1-342)
# T5 sequence: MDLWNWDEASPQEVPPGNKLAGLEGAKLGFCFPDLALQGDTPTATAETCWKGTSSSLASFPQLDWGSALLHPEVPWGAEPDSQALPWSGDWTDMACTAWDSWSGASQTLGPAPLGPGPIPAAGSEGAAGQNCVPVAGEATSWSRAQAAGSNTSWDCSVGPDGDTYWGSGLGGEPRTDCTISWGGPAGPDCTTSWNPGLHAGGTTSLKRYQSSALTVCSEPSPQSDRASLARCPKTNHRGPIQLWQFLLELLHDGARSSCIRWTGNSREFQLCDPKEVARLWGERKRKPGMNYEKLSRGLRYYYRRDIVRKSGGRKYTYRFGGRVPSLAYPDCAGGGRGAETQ
# Method in brief: as §1
# ELF3 = target: T6, ELF3 (Homo sapiens, UniProt P78545 1-371)
# T6 sequence: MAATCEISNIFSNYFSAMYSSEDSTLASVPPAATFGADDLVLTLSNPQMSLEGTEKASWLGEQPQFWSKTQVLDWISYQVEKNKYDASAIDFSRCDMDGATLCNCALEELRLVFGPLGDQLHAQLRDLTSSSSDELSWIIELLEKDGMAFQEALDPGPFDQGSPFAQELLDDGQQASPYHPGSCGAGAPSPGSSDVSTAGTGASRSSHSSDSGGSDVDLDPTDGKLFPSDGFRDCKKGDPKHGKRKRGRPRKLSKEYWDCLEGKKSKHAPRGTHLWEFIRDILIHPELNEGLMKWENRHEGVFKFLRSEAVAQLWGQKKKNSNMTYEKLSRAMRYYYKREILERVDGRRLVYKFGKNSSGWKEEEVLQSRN
# Method in brief: as §1
# ERF = target: T7, ERF (Homo sapiens, UniProt P50548 1-548)
# T7 sequence: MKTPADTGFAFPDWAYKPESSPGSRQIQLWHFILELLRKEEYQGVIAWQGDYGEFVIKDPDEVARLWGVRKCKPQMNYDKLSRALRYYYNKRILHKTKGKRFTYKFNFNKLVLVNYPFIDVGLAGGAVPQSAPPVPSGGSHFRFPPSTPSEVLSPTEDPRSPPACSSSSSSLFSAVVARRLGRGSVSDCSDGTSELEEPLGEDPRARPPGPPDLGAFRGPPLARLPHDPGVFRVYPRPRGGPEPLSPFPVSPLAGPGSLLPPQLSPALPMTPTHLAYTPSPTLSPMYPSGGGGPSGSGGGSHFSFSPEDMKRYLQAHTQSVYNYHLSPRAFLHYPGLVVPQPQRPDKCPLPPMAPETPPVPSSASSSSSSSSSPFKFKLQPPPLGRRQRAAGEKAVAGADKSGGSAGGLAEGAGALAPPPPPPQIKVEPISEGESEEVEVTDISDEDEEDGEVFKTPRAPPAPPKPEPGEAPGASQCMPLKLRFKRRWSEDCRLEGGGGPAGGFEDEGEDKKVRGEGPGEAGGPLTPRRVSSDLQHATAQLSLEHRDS
# Method in brief: as §1
# SPDEF = target: T8, SPDEF (Homo sapiens, UniProt O95238 1-335)
# T8 sequence: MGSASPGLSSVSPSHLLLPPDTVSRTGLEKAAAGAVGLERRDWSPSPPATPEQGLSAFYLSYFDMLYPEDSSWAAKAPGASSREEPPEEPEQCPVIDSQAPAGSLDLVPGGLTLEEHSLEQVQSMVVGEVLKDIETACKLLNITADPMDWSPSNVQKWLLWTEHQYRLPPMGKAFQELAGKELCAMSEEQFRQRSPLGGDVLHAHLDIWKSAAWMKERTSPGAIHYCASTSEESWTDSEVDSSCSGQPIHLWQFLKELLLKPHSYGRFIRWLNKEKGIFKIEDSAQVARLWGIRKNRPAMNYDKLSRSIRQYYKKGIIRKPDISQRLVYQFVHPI
# Method in brief: as §1
# ETV3 = target: T9, ETV3 (Homo sapiens, UniProt P41162-2 1-143)
# T9 sequence: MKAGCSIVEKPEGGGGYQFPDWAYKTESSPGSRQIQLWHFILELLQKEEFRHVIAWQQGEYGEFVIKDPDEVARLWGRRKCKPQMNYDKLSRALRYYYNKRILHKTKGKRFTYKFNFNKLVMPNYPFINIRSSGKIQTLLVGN
# Method in brief: as §1
# ETV6 = ETV6 (Homo sapiens, UniProt P41212 1-452)
# Method in brief: as §1
# EHF = target: T10, EHF (Homo sapiens, UniProt Q9NZC4 1-300)
# T10 sequence: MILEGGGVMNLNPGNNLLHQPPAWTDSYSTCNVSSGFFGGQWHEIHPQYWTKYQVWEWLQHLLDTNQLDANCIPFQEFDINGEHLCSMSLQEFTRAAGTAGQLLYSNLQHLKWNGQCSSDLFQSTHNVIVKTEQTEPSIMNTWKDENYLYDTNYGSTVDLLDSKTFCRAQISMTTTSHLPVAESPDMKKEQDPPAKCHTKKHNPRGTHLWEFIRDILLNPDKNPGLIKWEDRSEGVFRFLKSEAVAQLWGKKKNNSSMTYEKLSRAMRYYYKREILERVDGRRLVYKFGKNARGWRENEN
# Method in brief: as §1
# SPI1 = SPI1 (Homo sapiens, UniProt P17947 1-270)
# Method in brief: as §1
# ELF4 = ELF4 (Homo sapiens, UniProt Q99607 1-663)
# Method in brief: as §1
# CRX = CRX (Homo sapiens, UniProt O43186 1-299)
# Method in brief: as §1
# ETV7 = target: T11, ETV7 (Homo sapiens, UniProt Q9Y603 1-341)
# T11 sequence: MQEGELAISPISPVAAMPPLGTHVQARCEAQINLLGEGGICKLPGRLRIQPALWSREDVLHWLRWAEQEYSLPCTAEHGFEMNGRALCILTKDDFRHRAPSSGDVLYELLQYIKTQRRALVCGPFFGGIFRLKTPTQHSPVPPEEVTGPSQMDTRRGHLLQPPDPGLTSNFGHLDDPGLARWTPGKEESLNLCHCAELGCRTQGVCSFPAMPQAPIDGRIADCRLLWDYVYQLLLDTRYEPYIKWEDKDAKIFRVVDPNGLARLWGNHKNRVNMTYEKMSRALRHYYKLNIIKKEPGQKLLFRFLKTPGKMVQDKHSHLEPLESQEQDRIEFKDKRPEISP
# Method in brief: as §1
# ELF1, sequence (P32519 whole entry): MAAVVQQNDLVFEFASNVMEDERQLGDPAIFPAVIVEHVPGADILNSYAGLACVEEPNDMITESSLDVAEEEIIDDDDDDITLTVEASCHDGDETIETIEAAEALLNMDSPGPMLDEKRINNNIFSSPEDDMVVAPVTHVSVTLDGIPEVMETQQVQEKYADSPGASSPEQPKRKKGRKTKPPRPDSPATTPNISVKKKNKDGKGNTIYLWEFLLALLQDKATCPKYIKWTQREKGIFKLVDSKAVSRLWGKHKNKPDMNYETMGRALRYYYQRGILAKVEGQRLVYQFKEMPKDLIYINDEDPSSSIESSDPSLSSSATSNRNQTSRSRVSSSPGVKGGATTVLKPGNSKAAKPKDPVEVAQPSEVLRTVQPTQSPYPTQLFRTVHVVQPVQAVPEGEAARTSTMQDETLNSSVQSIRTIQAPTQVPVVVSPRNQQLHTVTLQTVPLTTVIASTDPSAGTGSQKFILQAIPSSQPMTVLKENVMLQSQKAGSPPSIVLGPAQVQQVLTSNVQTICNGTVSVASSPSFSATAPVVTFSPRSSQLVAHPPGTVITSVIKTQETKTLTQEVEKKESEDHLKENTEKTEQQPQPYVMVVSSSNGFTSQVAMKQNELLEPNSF
# ELF4, sequence (Q99607 whole entry): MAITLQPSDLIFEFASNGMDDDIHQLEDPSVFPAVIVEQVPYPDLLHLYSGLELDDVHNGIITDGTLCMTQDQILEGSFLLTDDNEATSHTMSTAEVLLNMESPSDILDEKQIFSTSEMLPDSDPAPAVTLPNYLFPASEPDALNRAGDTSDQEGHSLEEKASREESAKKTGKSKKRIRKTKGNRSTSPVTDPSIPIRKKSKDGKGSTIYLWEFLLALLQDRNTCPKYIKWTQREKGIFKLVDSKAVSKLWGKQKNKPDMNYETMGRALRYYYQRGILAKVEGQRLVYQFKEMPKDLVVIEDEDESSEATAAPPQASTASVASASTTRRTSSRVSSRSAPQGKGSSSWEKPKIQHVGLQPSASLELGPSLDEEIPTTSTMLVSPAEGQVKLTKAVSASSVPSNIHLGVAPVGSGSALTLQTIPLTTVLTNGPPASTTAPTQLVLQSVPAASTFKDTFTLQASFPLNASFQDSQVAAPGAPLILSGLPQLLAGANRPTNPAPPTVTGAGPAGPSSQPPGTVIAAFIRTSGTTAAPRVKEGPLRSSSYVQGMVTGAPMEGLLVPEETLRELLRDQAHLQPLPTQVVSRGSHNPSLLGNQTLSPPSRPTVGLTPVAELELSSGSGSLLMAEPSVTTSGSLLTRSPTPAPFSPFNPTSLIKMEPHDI
# ETV6, sequence (P41212 whole entry): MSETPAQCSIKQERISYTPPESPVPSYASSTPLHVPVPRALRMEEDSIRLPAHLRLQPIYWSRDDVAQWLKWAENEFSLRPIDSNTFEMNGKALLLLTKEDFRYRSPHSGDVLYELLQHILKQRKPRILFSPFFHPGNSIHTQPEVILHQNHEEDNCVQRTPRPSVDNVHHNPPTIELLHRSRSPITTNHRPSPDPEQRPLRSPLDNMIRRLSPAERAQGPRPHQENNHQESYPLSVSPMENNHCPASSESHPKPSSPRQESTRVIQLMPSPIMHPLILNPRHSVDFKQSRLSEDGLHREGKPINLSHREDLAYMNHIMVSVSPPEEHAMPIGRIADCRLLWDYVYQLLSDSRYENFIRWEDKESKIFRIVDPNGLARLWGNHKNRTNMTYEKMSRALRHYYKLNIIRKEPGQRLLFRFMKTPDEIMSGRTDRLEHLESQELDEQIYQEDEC
# CRX, sequence (O43186 whole entry): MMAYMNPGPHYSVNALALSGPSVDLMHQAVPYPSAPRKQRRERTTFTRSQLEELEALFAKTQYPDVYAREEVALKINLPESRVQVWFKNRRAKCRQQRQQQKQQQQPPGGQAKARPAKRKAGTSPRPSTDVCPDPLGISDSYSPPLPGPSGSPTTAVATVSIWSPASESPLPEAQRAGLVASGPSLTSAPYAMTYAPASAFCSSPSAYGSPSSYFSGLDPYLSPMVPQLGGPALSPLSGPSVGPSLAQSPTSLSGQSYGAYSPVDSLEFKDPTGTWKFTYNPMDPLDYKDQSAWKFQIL
sequence,measurement,setting,value
GCAGGT,binding signal,ELK4,"1.01 fold enrichment (6-mer frequency, TF over GST control)"
CAAACG,binding signal,ELK1,"1.04 fold enrichment (6-mer frequency, TF over GST control)"
same,binding signal,GABPA,"1.05 fold enrichment (6-mer frequency, TF over GST control)"
same,binding signal,ELF1,"1.04 fold enrichment (6-mer frequency, TF over GST control)"
same,binding signal,ELK3,"1.07 fold enrichment (6-mer frequency, TF over GST control)"
same,binding signal,ELK4,"1.05 fold enrichment (6-mer frequency, TF over GST control)"
same,binding signal,ETV2,"1.02 fold enrichment (6-mer frequency, TF over GST control)"
same,binding signal,ELF3,"1.06 fold enrichment (6-mer frequency, TF over GST control)"
same,binding signal,ERF,"1.03 fold enrichment (6-mer frequency, TF over GST control)"
same,binding signal,SPDEF,"1.02 fold enrichment (6-mer frequency, TF over GST control)"
same,binding signal,ETV3,"1.04 fold enrichment (6-mer frequency, TF over GST control)"
same,binding signal,ETV6,"1.02 fold enrichment (6-mer frequency, TF over GST control)"
CTGAGG,binding signal,ELK4,"1.02 fold enrichment (6-mer frequency, TF over GST control)"
TAACGT,binding signal,ELK1,"1.02 fold enrichment (6-mer frequency, TF over GST control)"
same,binding signal,ELF1,"1.01 fold enrichment (6-mer frequency, TF over GST control)"
same,binding signal,EHF,"1.02 fold enrichment (6-mer frequency, TF over GST control)"
same,binding signal,SPI1,"1.03 fold enrichment (6-mer frequency, TF over GST control)"
same,binding signal,ELK3,"1.08 fold enrichment (6-mer frequency, TF over GST control)"
same,binding signal,ELF4,"1.01 fold enrichment (6-mer frequency, TF over GST control)"
same,binding signal,ELK4,"1.06 fold enrichment (6-mer frequency, TF over GST control)"
same,binding signal,ETV2,"1.02 fold enrichment (6-mer frequency, TF over GST control)"
same,binding signal,ELF3,"1.06 fold enrichment (6-mer frequency, TF over GST control)"
same,binding signal,CRX,"1.16 fold enrichment (6-mer frequency, TF over GST control)"
same,binding signal,ERF,"1.07 fold enrichment (6-mer frequency, TF over GST control)"
same,binding signal,SPDEF,"1.05 fold enrichment (6-mer frequency, TF over GST control)"
same,binding signal,ETV7,"1.01 fold enrichment (6-mer frequency, TF over GST control)"
same,binding signal,ETV3,"1.04 fold enrichment (6-mer frequency, TF over GST control)"
